According to PubChem BioAssay (NCI):
The panel holds about 83,000 compounds, 20% with a hit somewhere; the sample as a whole holds those more often.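 Note: values are percent growth. 100 is the growth of untreated cells, values between 100 and 0 indicate rising inhibition; between -100 and 0 indicates cell death.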 Values without a mark were called inactive. The source made the active and inactive calls.

test system: CAKI-1 renal; test: NCI-60 one-dose screen, 48 h (100 = growth as untreated, 0 = no growth, -100 = all killed); conditions: 10 µM unless noted
Experimental: Growth inhibition of the CAKI-1 human tumor cell line is measured as a screen for anti-cancer activity. Cells are grown in 96 well plates and exposed to the test compound for 48 hours. Compounds are tested at a single concentration, which is 10^-5 M for most compounds. The reported endpoint is percent growth (GI% or GIPRCNT), where numbers from 0 - 100% represent growth inhibition, and numbers from -100% - 0 represent cell death. For example, a value of 40 represents 60% growth inhibition. A value of 0 means no net growth occurred over the course of the experiment. A value of -40 indicates 40% of cells at the beginning of the experiment died by the end of the experiment. A value of -100 means all cells are dead at the end of the experiment.
NCI-60 Human Tumor Cell Lines Screen was performed using the standard one-dose NCI protocol, which is described in more detail at https://dtp.cancer.gov/discovery_development/nci-60/default.htm.
Compounds with GIPRCNT values below 10 were considered active. Activity score was based on GIPRCNT using the following formula: […]
Score is 0 for GIPRCNT values of 100 or above, 50 for GIPRCNT values of 0, and 100 for GIPRCNT values of -100.

Row | Compound | growth
1 | Cc1ccc(C(=O)/C(=C\c2ccc([N+](=O)[O-])cc2)S(=O)Cc2ccc(F)cc2)cc1 (stereo not given) | 30.3%
2 | O=C(c1nnc(Nc2ccccc2Br)o1)c1c[nH]c2ccccc12 | 87.4%
3 | C=C1C(=O)O[C@H]2[C@H]1CC/C(CNC(=O)CCc1ccc(OC)cc1)=C\CC[C@@]1(C)O[C@@H]21 | 38.1%
4 | CCCCCCCCO/N=C\c1c2c(O)c3c(O)c(C)c4c(c3c1O)C(=O)C(C)(O/C=C\C(OC)C(C)C(OC(C)=O)C(C)C(O)C(C)C(O)C(C)/C=C\C=C(\C)C(=O)N2)O4 (stereo not given) | 13.1%
5 | C#CCNC(=O)[C@H](Cc1ccccc1)NC(=O)[C@]12CC[C@@H](C(=C)C)[C@@H]1[C@H]1CC[C@@H]3[C@@]4(C)CCC(=O)C(C)(C)[C@@H]4CC[C@@]3(C)[C@]1(C)CC2 | 55.4%
6 | Cc1cccc(NC(=O)Nc2ccc(-c3ccc4c(c3)NC(=O)/C4=C\c3ccc[nH]3)cc2)c1 | 82.6%
7 | CN[C@@H](C)C(=O)N[C@H]1CCS[C@H]2CC(C)(C)[C@@H](C(=O)N[C@H]3c4ccccc4C[C@H]3OCC#CC#CCO[C@@H]3Cc4ccccc4[C@@H]3NC(=O)[C@H]3N4C(=O)[C@@H](NC(=O)[C@H](C)NC)CCS[C@H]4CC3(C)C)N2C1=O | 99.9%
8 | COc1cc(-c2csc(NC(=O)c3cc(F)cc(C(F)(F)F)c3)n2)cc(OC)c1OC | 42.7%
9 | COc1cccc2c1c1nc3cc(C)c(C)cc3nc1n2CCN(C)C | 9.75% (active)
10 | CCCOC(=O)N[C@H]1CCc2c(Cl)c(OC)c(OC)c(OC)c2-c2ccc(SC)c(=O)cc21 | 13.8%
11 | O=C1c2ccccc2CCC12OC2c1cn(-c2ccccc2)nc1-c1ccc(Cl)cc1 (stereo not given) | 74.3%
12 | O=[N+]([O-])CC(c1ccccc1)c1c[nH]c2ccccc12 (stereo not given) | 42%
13 | Cc1nc2sccn2c1-c1nc2sccn2c1/C=C1/C(=O)Nc2ccccc21 | 2.29% (active)
14 | O=C1Nc2cc(-c3ccc(NC(=O)c4ccccc4)cc3)ccc2/C1=C/c1ccc[nH]1 | 100%
15 | C=CCn1c(-c2ccc(-c3nc4ccc(C)cc4[nH]3)cc2)n[nH]c1=S | 93.6%
16 | COc1ccc2c(c1)C(=O)CC(c1ccccc1OC)O2 (stereo not given) | 89.2%
17 | Cc1c2cc[nH]c(=O)c2c(C)c2c1[nH]c1cc(OCCN3CCN(C)CC3)ccc12 | 43.7%
18 | Cc1cccc(C)c1N=c1oc2ccc(Cl)cc2nc1-c1ccccc1O | 90.4%
19 | COc1cc(/C=N/NC(=O)c2cnn3c2NC(c2ccccc2)C3)ccc1OCc1ccccc1 (stereo not given) | 0.476% (active)
20 | CCNC(=O)Oc1ccc(/C(=C(\C)c2ccccc2)c2ccc(OCCCN(C)C)cc2)cc1 | 84.3%

Row | Compound | growth
21 | Fc1ccc2c(-c3cncn3CCc3ccccc3)c[nH]c2c1 | 75.2%
22 | Cc1cccc(-c2cn3ccnc3c(-c3ccc4ncn(Cc5ccccc5)c4c3)n2)c1 | 75.2%
23 | CNCCOc1nc2c3cnccc3cc(-c3cc(OC)c(OC)c(OC)c3)c2c2ccncc12 | -31% (active)
24 | CN1[C@@H]2CC[C@H]1/C(=C\c1ccccc1)C(=O)/C2=C/c1ccccc1 | 41.3%
25 | CC(=O)[C@H]1CCC/C=C/[C@@H]2C[C@H](O)C[C@H]2[C@H](O)/C=C/C(=O)O1 | -15.7% (active)
26 | CC(Sc1nc2ccccc2c(=O)n1CCc1ccc(S(N)(=O)=O)cc1)C(=O)Nc1ccc(Cl)cc1 (stereo not given) | 75.6%
27 | CN(C)CC(O)c1ccc(/C=C/c2ccc(Cl)cc2)cc1 (stereo not given) | -46.1% (active)
28 | CC(=O)O[C@H]1Cc2c([nH]c3ccccc23)[C@@H](c2ccc(Cl)cc2)N1C(=O)CCNC(C)(C)C | 63.6%
29 | COc1ccc(-c2cnc3c(-c4cccc5cnccc45)cnn3c2)cc1 | 61.4%
30 | O=C(/C(=C/c1ccc([N+](=O)[O-])cc1)SCc1ccc(F)cc1)c1ccc(F)cc1 | 75.2%
31 | CC(=O)Nc1cccc(-c2ccc3c(c2)NC(=O)/C3=C\c2ccc[nH]2)c1 | 33%
32 | O=S(=O)(NCCCNc1nccc(-c2c(-c3cccc(F)c3)nc3sccn23)n1)c1cccc(F)c1 | 41.5%
33 | C[C@@H](Nc1ncnc2ccc(-c3cnc(N)nc3)cc12)c1ccc(F)cc1 | 40.6%
34 | Oc1ccc(OCCOc2ccc(O)cc2)cc1 | 11.4%
35 | Cc1ccc(NC(=O)Cc2ccc(/C=C/C(=O)c3ncc[nH]3)cc2)cc1 | 61.1%
36 | O=C(Nc1ccc(F)cc1)Nc1ccc(NC(=O)c2cc(Cl)nc3ccccc23)cc1 | 78.5%
37 | C/C=C(\C)C(=O)NC1=CC[C@@]2(C)C(=CCC3C2CC[C@@]2(C)C3CC[C@@H]2C(C)N(C)C)C1=O (stereo not given in full) | 63.6%
38 | CN1CCC(=C(c2ccccc2)c2ccccc2)C(c2ccccc2)C1 (stereo not given) | 66.4%
39 | COc1ccc(-c2[nH][nH]c(=O)c2-c2nc3ccccc3s2)cc1 | 88%
40 | COc1ccc(C(=O)c2nc3ccccc3n2CC(=O)c2ccc(Cl)cc2)cc1 | 23.7%
